According to article PMC5540273 (PLoS ONE, 2017):

What follows are molecules tested on KIT. Conditions: concentration: 1 μM, replicates: in singlicate; n = 1.
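Also: KINOMEscan kinase panel screen.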

Row | SMILES | %Inh
1 | Cc1ccccc1COc1cc(-n2cnc3cc(Cl)ccc32)sc1C(N)=O [GW813349] | 0%
2 | COc1cc2ncn(-c3cc(OCCCc4ccccc4)c(C(N)=O)s3)c2cc1OC [GSK205189] | 13%
3 | COc1cc2ncn(-c3cc(OCc4ccncc4Br)c(C(N)=O)s3)c2cc1OC [GW854278] | 24%
4 | O=C1NC(=O)C(c2ccccc2)=C1Nc1cccc(O)c1 [SB-390534] | 10%
5 | Cc1cccc(-c2nc(Nc3ccc4c(cnn4C)c3)c3ccccc3n2)n1 [GW876731] | 7%
6 | COc1ccc(CNC(=O)NC2CCN(c3ccnc(Nc4ccc(F)cc4)n3)C2)cc1 (stereo not shown) [GSK1379706] | 39%
7 | O=C(NCCNc1ccnc(Nc2ccc(F)cc2)n1)Nc1ccc2c(c1)OCO2 [GSK1379882] | 34%
8 | CCS(=O)(=O)c1ccc(OC)c(Nc2ncc(-c3ccc(F)cc3)o2)c1.Cl [GW591947] | 17%
9 | COC(=O)c1c(-c2ccccc2)c2cc(Br)ccc2c(=O)n1Cc1ccc(NC(=O)CCC(=O)O)cc1 | 38%
10 | O=C(Nc1n[nH]c2cc(-c3ccccc3F)ccc12)C1CC1 [SB-733371] | 10%
11 | Cc1nn2c(=O)cc(N3CCOCC3)nc2n1Cc1cccc(Cl)c1Cl [GSK2342769] | 10%
12 | O=c1cc(N2CCOCC2)nc2n(Cc3ccc(F)c(Cl)c3)ccn12 [GSK2297099] | 9%
13 | Cc1nnc(-c2ccc(C)c(-c3ccc(C(=O)O)cc3)c2)o1 [GW608005] | 0%
14 | Cc1c(Cn2c(C)nn3c(=O)cc(N4CCO[C@H](C)C4)nc23)cccc1C(F)(F)F [GSK2373690] | 13%
15 | Nc1ncnc2c1ncn2-c1cccc(F)c1 [SKF-97560] | 39%
16 | Nc1ncnc2c1ncn2-c1ccc(Cl)cc1 [AH2635] | 65%
17 | CC(C)(C)c1ccc(C(=O)Nc2cn3cc(-c4ccccc4)ccc3n2)cc1 | 92.6%
18 | Nc1nc(-c2ccccc2F)c(-c2ccnc3ccccc23)s1 [GW560459] | 9%
19 | CCC(=O)c1c(-c2ccccc2)c2cc(Cl)ccc2c(=O)n1Cc1cc(C(=O)NC2CC2)n(C)n1 | 58%
20 | CCS(=O)c1ccc(-c2coc3ccc(-c4nnc(C)o4)cc23)cc1 (stereo not shown) | 5%
21 | COc1ccc(-c2cc3c(C)nc(N)nc3n([C@H]3CC[C@H](OCCO)CC3)c2=O)cn1 | 7%
22 | O=C(Nc1ccc2c(c1)OCO2)NC1CCN(c2ccnc(NCc3ccc(F)cc3)n2)CC1 [GSK1379859] | 2%

What follows are molecules tested on LATS1. Conditions: concentration: 1 μM, replicates: in singlicate; n = 1.

Row | SMILES | %Inh
23 | COc1cc2ncn(-c3cc(OCc4ccncc4)c(C(N)=O)s3)c2cc1OC [GSK336313] | 0%
24 | OCCCNc1nccc(-c2c(-c3cccc(C(F)(F)F)c3)nn3cc(C(F)(F)F)ccc23)n1 [GW630813] | 0%
25 | Cc1ccc(Oc2ccc(Nc3ncnc4cc[nH]c34)cc2C)cn1 | 26%
26 | COc1cc(Nc2nccc(N3CCC(NC(=O)C(C)c4ccc(Cl)cc4)C3)n2)cc(OC)c1OC (stereo not shown) [GSK1379757] | 0%
27 | Nc1nc(N)c2nc(-c3ccccc3)[nH]c2n1 [SKF-12778] | 0%
28 | COc1cc(OC)cc(-c2cc3cnc(N)nc3nc2NC(=O)NC(C)(C)C)c1 | 0%
29 | COc1cc2nccc(Nc3cccc(Oc4ccccc4)c3)c2cc1OC.Cl [GW284543] | 10%
30 | CCn1c(-c2ccoc2)nc2cnccc21 [SB-733887] | 19%
31 | CCn1c(-c2nonc2N)nc2ccccc21 [SB-693162/GW549034] | 0%
32 | COC(=O)c1c(-c2ccccc2)c2cc(C)ccc2c(=O)n1Cc1ccccc1 | 0%
33 | CCCNC(=O)Nc1ccc(Oc2ncnc3ccn(C)c23)cc1 | 44%
34 | COc1ccc(-c2coc3ccc(-c4nnc(SCc5cccc(C#N)c5)o4)cc23)cc1 | 29%
35 | CCC(=O)c1c(-c2ccccc2)c2cc(Cl)ccc2c(=O)n1Cc1cc(S(C)(=O)=O)n(CC(F)F)n1 | 0%
36 | CN1C(=O)C(Nc2ccccc2)=C(c2ccccc2)C1=O [SB-300079] | 0%
37 | Cc1ccccc1COc1cc(-n2cnc3cc(Cl)ccc32)sc1C(N)=O [GW813349] | 0%
38 | COc1cc2ncn(-c3cc(OCCCc4ccccc4)c(C(N)=O)s3)c2cc1OC [GSK205189] | 0%
39 | COc1cc2ncn(-c3cc(OCc4ccncc4Br)c(C(N)=O)s3)c2cc1OC [GW854278] | 22%
40 | O=C1NC(=O)C(c2ccccc2)=C1Nc1cccc(O)c1 [SB-390534] | 21%

Row | SMILES | %Inh
41 | Cc1cccc(-c2nc(Nc3ccc4c(cnn4C)c3)c3ccccc3n2)n1 [GW876731] | 0%
42 | COc1ccc(CNC(=O)NC2CCN(c3ccnc(Nc4ccc(F)cc4)n3)C2)cc1 (stereo not shown) [GSK1379706] | 22%
43 | O=C(NCCNc1ccnc(Nc2ccc(F)cc2)n1)Nc1ccc2c(c1)OCO2 [GSK1379882] | 0%
44 | CCS(=O)(=O)c1ccc(OC)c(Nc2ncc(-c3ccc(F)cc3)o2)c1.Cl [GW591947] | 0%
45 | COC(=O)c1c(-c2ccccc2)c2cc(Br)ccc2c(=O)n1Cc1ccc(NC(=O)CCC(=O)O)cc1 | 27%
46 | O=C(Nc1n[nH]c2cc(-c3ccccc3F)ccc12)C1CC1 [SB-733371] | 27%
47 | Cc1nn2c(=O)cc(N3CCOCC3)nc2n1Cc1cccc(Cl)c1Cl [GSK2342769] | 0%
48 | O=c1cc(N2CCOCC2)nc2n(Cc3ccc(F)c(Cl)c3)ccn12 [GSK2297099] | 4%
49 | Cc1nnc(-c2ccc(C)c(-c3ccc(C(=O)O)cc3)c2)o1 [GW608005] | 0%
50 | Cc1c(Cn2c(C)nn3c(=O)cc(N4CCO[C@H](C)C4)nc23)cccc1C(F)(F)F [GSK2373690] | 0%
51 | Nc1ncnc2c1ncn2-c1cccc(F)c1 [SKF-97560] | 0%
52 | Nc1ncnc2c1ncn2-c1ccc(Cl)cc1 [AH2635] | 0%
53 | CC(C)(C)c1ccc(C(=O)Nc2cn3cc(-c4ccccc4)ccc3n2)cc1 | 0%
54 | Nc1nc(-c2ccccc2F)c(-c2ccnc3ccccc23)s1 [GW560459] | 0%
55 | CCC(=O)c1c(-c2ccccc2)c2cc(Cl)ccc2c(=O)n1Cc1cc(C(=O)NC2CC2)n(C)n1 | 19%
56 | CCS(=O)c1ccc(-c2coc3ccc(-c4nnc(C)o4)cc23)cc1 (stereo not shown) | 18%
57 | COc1ccc(-c2cc3c(C)nc(N)nc3n([C@H]3CC[C@H](OCCO)CC3)c2=O)cn1 | 26%
58 | O=C(Nc1ccc2c(c1)OCO2)NC1CCN(c2ccnc(NCc3ccc(F)cc3)n2)CC1 [GSK1379859] | 0%
